# PubChem BioAssay (NCATS)
# Inconclusive results are not listed. Entries that show only a call come without a potency. Calls of active or inactive are those of the source. Unless noted, calls come from the whole dose curve; as a rule, active = well fitted curve in the direction sought with a large enough effect; inconclusive = small, poorly fitted or top-dose-only effect, or another doubt; inactive = no such curve, though single readings can be large; an effect the other way counts as inactive or inconclusive. Bridge positions count the residues as written; N and C are the ends. Square brackets hold non-standard residues; d marks the D form. Peptide text beside a SMILES is read from it. * marks the point of attachment. Octanoyl(6-Me) = CCC(C)CCCCC(=O)*; Dab = NCC[CH](N)C(=O)O
# Experiments:
# [1] = qHTS drug screen for cell cycle checkpoint inhibitors in PARPi-resistant BRCA-mutant ovarian cancer cell lines. (AID 1963452; calls by dose curve; note: potency is the fitted concentration of half-maximal effect); details: PEO1/OlaR viability, CellTiter-Glo luminescence, 96 h; for Z-AUC: stronger effect = lower value
# Summary of the method: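 PEO1, PEO4 and PEO1/OlaR ovarian cancer cells, 600 per well, exposed 96 h at 37C to a dilution series. Viability read by CellTiter-Glo luminescence, normalized to DMSO and empty wells; activity summarized as Z-AUC.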
# C2A = assay: qHTS profiling for inhibitors of Plasmodium falciparum proliferation (AID 504749); note: nearly all actives have a fitted effect of over 60% in size; note: potency is the fitted concentration of half-maximal effect; details: P. falciparum in erythrocytes, SYBR Green DNA, 72 h; series mostly up to 28.7 µM
# Summary of the method: (§1)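 Fluorescence of SYBR Green-bound parasite DNA, read at 485/535 nm, served as the growth measure. Infected erythrocytes were cultured with compound 72 h; artemisinin (0.29 uM) and DMSO wells defined the normalization range.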
# CP191 = assay: as above; details: P. falciparum in erythrocytes, SYBR Green DNA, 72 h; series mostly up to 28.7 µM
# Summary of the method: as §1
# CP237 = assay: as above; details: P. falciparum in erythrocytes, SYBR Green DNA, 72 h; series mostly up to 28.7 µM
# Summary of the method: as §1
# CP256 = assay: as above; details: P. falciparum in erythrocytes, SYBR Green DNA, 72 h; series mostly up to 28.7 µM
# Summary of the method: as §1
# CP260 = assay: as above; details: P. falciparum in erythrocytes, SYBR Green DNA, 72 h; series mostly up to 28.7 µM
# Summary of the method: as §1
# CP266 = assay: as above; details: P. falciparum in erythrocytes, SYBR Green DNA, 72 h; series mostly up to 28.7 µM
# Summary of the method: as §1
# CP305 = assay: as above; details: P. falciparum in erythrocytes, SYBR Green DNA, 72 h; series mostly up to 28.7 µM
# Summary of the method: as §1
# CP315 = assay: as above; details: P. falciparum in erythrocytes, SYBR Green DNA, 72 h; series mostly up to 28.7 µM
# Summary of the method: as §1
# CP329 = assay: as above; details: P. falciparum in erythrocytes, SYBR Green DNA, 72 h; series mostly up to 28.7 µM
# Summary of the method: as §1
# DFO2036 = assay: as above; details: P. falciparum in erythrocytes, SYBR Green DNA, 72 h; series mostly up to 28.7 µM
# Summary of the method: as §1
# DIV17 = assay: as above; details: P. falciparum in erythrocytes, SYBR Green DNA, 72 h; series mostly up to 28.7 µM
# Summary of the method: as §1
# Dd2 = assay: as above; details: P. falciparum in erythrocytes, SYBR Green DNA, 72 h; series mostly up to 28.7 µM
# Summary of the method: as §1
# ECU = assay: as above; details: P. falciparum in erythrocytes, SYBR Green DNA, 72 h; series mostly up to 28.7 µM
# Summary of the method: as §1
# HB3 = assay: as above; details: P. falciparum in erythrocytes, SYBR Green DNA, 72 h; series mostly up to 28.7 µM
# Summary of the method: as §1
# P94_40 = assay: as above; details: P. falciparum in erythrocytes, SYBR Green DNA, 72 h; series mostly up to 28.7 µM
# Summary of the method: as §1
# PAD = assay: as above; details: P. falciparum in erythrocytes, SYBR Green DNA, 72 h; series mostly up to 28.7 µM
# Summary of the method: as §1
# SC27B = assay: as above; details: P. falciparum in erythrocytes, SYBR Green DNA, 72 h; series mostly up to 28.7 µM
# Summary of the method: as §1
# TAB109 = assay: as above; details: P. falciparum in erythrocytes, SYBR Green DNA, 72 h; series mostly up to 28.7 µM
# Summary of the method: as §1
# [2] = Cell Viability - HUV-EC-C (AID 542); details: HUV-EC-C endothelial cell viability, qHTS; series mostly up to 92.2 µM;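 note: cells exposed to compound for 40 hours; nearly all actives have a fitted effect of over 35% in size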
# Summary of the method: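 Luminescent ATP read-out (CellTiter-Glo, 20 min room temperature) after 40 hr compound treatment of HUV-EC-C cells at 37 °C. Concentration-response data fitted with the standard Hill equation to give AC50; tamoxifen and doxorubicin served as positive controls.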
# [3] = measured here: PEO1 parental Z-AUC
smiles,measurement,setting,value
CC(C)NC(=O)C1CCC(n2c(NC(=O)c3ccc(F)cc3)nc3ccc(CN4CCC(C(C)(C)O)CC4)cc32)CC1 (configuration not stated),Potency,[1],8.48 µM (active)
CCN1/C(=C/C=C/C=C/c2sc3ccccc3[n+]2CC)Sc2ccccc21,Potency,C2A,3.55 µM (active)
same,Potency,CP191,3.55 µM (active)
same,Potency,CP237,1.58 µM (active)
same,Potency,CP256,4.47 µM (active)
same,Potency,CP260,0.631 µM (active)
same,Potency,CP266,9.53 µM (active)
same,Potency,CP305,10.7 µM (active)
same,Potency,CP315,12 µM (active)
same,Potency,CP329,6.75 µM (active)
same,Potency,DFO2036,3.55 µM (active)
same,Potency,DIV17,9.53 µM (active)
same,Potency,Dd2,2.24 µM (active)
same,Potency,ECU,4.47 µM (active)
same,Potency,HB3,2.24 µM (active)
same,Potency,P94_40,3.98 µM (active)
same,Potency,PAD,5.01 µM (active)
same,Potency,SC27B,6.31 µM (active)
same,Potency,TAB109,3.98 µM (active)
CNC(=O)c1ccccc1Nc1nc(Nc2ccc3c(c2OC)CCC[C@H](N2CCN(CCO)CC2)C3)ncc1Cl,Z-AUC,[1],-0.709 (inactive)
same,Z-AUC,[1]; [3],-0.531
same,Z-AUC,[1]; measured here: PEO4 Z-AUC,-0.58
c1ccc2scnc2c1,outcome,[2],inactive
CCC(C)CCCCC(=O)NC(CCN)C(=O)NC(C(=O)NC(CCN)C(=O)NC1CCNC(=O)C(C(C)O)NC(=O)C(CCN)NC(=O)C(CCN)NC(=O)C(CC(C)C)NC(=O)C(Cc2ccccc2)NC(=O)C(CCN)NC1=O)C(C)O (configuration not stated) ({Octanoyl(6-Me)}-[Dab]T[Dab][Dab][Dab]FL[Dab][Dab]T; lactam 4-C; configuration not given here),Potency,C2A,inactive
same,Potency,CP191,inactive
same,Potency,CP237,inactive
same,Potency,CP256,inactive
same,Potency,CP260,inactive
same,Potency,CP266,inactive
same,Potency,CP305,inactive
same,Potency,CP315,inactive
same,Potency,CP329,inactive
same,Potency,DFO2036,inactive
same,Potency,DIV17,inactive
same,Potency,Dd2,inactive
same,Potency,ECU,inactive
same,Potency,HB3,inactive
same,Potency,P94_40,inactive
same,Potency,SC27B,inactive
same,Potency,TAB109,inactive
CO/N=C(/C(=O)N[C@@H]1C(=O)N2C(C(=O)O)=CCS[C@H]12)c1csc(N)n1,Potency,C2A,inactive
same,Potency,CP191,inactive
same,Potency,CP237,inactive
same,Potency,CP256,inactive
same,Potency,CP260,inactive
same,Potency,CP266,inactive
same,Potency,CP305,inactive
same,Potency,CP315,inactive
same,Potency,CP329,inactive
same,Potency,DFO2036,inactive
same,Potency,DIV17,inactive
same,Potency,Dd2,inactive
same,Potency,ECU,inactive
same,Potency,HB3,inactive
same,Potency,P94_40,inactive
same,Potency,PAD,inactive
same,Potency,SC27B,inactive
same,Potency,TAB109,inactive
CO[C@@H]1[C@@H](OC2OC(C)C(OC3CC(C)(O)C(OC(=O)CC(C)C)C(C)O3)C(N(C)C)C2O)[C@@H](CC=O)C[C@@H](C)C(=O)/C=C\C2O[C@H]2C[C@@H](C)OC(=O)C[C@H]1OC(C)=O (some centres not stated),Potency,C2A,10 µM (active)
same,Potency,CP191,11.2 µM (active)
same,Potency,CP237,10 µM (active)
same,Potency,CP256,5.01 µM (active)
same,Potency,CP260,7.94 µM (active)
same,Potency,DFO2036,10 µM (active)
same,Potency,DIV17,10.7 µM (active)
same,Potency,Dd2,0.891 µM (active)
same,Potency,ECU,8.91 µM (active)
same,Potency,HB3,11.2 µM (active)
same,Potency,P94_40,8.91 µM (active)
same,Potency,PAD,11.2 µM (active)
same,Potency,SC27B,10 µM (active)
same,Potency,TAB109,3.98 µM (active)
O=C1CCc2ccccc2O1,outcome,[2],inactive
CN(C)CCCOc1ccc(-c2ccc3ncc4c(c3c2)n(C2CCOCC2)c(=O)n4C)cn1,Potency,[1],3.01 µM (active)
same,Z-AUC,[1]; [3],-1.35
same,Z-AUC,[1]; measured here: PEO4 Z-AUC,-1.31
O[C@@H]([C@H](O)[C@@H](O)CBr)[C@@H](O)CBr,outcome,[2],inactive
CC(C)CN(C[C@@H](OP(=O)(O)O)[C@H](Cc1ccccc1)NC(=O)O[C@@H]1CCOC1)S(=O)(=O)c1ccc(N)cc1,Potency,C2A,inactive
same,Potency,CP191,inactive
same,Potency,CP237,inactive
same,Potency,CP256,inactive
same,Potency,CP260,inactive
same,Potency,CP266,inactive
same,Potency,CP305,inactive
same,Potency,CP315,inactive
same,Potency,CP329,inactive
same,Potency,DFO2036,inactive
same,Potency,DIV17,inactive
same,Potency,Dd2,inactive
same,Potency,ECU,inactive
same,Potency,HB3,inactive
same,Potency,P94_40,inactive
same,Potency,PAD,inactive
same,Potency,SC27B,inactive
same,Potency,TAB109,inactive
CC(=O)O[C@@]12CO[C@@H]1C[C@H](O)[C@@]1(C)C(=O)[C@H](O)C3=C(C)[C@@H](OC(=O)C(O)[C@@H](NC(=O)OC(C)(C)C)c4ccccc4)C[C@@](O)([C@@H](OC(=O)c4ccccc4)[C@H]21)C3(C)C (some centres not stated),Potency,C2A,0.0316 µM (active)
same,Potency,CP191,0.0282 µM (active)
same,Potency,CP237,0.0178 µM (active)
same,Potency,CP256,0.0316 µM (active)
same,Potency,CP260,0.0251 µM (active)
same,Potency,CP305,0.0426 µM (active)
same,Potency,CP315,0.0338 µM (active)
same,Potency,CP329,0.0338 µM (active)
same,Potency,DFO2036,0.0224 µM (active)
same,Potency,DIV17,1.35 µM (active)
same,Potency,Dd2,0.01 µM (active)
same,Potency,ECU,0.0631 µM (active)
same,Potency,HB3,0.0794 µM (active)
same,Potency,P94_40,0.0355 µM (active)
same,Potency,PAD,0.126 µM (active)
same,Potency,SC27B,0.199 µM (active)
same,Potency,TAB109,0.0316 µM (active)
CONC(=O)c1ccccc1Nc1cc(Nc2cc(C)nn2C(C)C)ncc1Cl,Z-AUC,[1],0.959 (inactive)
same,Z-AUC,[1]; [3],0.188
same,Z-AUC,[1]; measured here: PEO4 Z-AUC,0.196
CC(C)(O)C1CCC(Nc2ccc3ncc(-c4cccc(C(F)(F)F)c4)n3n2)CC1 (configuration not stated),Potency,[1],5.49 µM (active)
same,Z-AUC,[1]; [3],-1.03
same,Z-AUC,[1]; measured here: PEO4 Z-AUC,-1.21
CCC(=O)O[C@@H](OP(=O)(CCCCc1ccccc1)CC(=O)N1C[C@H](C2CCCCC2)C[C@H]1C(=O)O)C(C)C (some centres not stated),Potency,C2A,inactive
same,Potency,CP191,inactive
same,Potency,CP237,inactive
same,Potency,CP256,inactive
same,Potency,CP260,inactive
same,Potency,CP266,inactive
same,Potency,CP305,inactive
same,Potency,CP315,inactive
same,Potency,CP329,inactive
same,Potency,DFO2036,inactive
same,Potency,DIV17,inactive
same,Potency,Dd2,inactive
same,Potency,ECU,inactive
same,Potency,HB3,inactive
same,Potency,P94_40,inactive
same,Potency,PAD,inactive
same,Potency,SC27B,inactive
same,Potency,TAB109,inactive
CC1(C)S[C@@H]2[C@H](NC(=O)COc3ccccc3)C(=O)N2[C@H]1C(=O)O,Potency,C2A,inactive
same,Potency,CP191,inactive
same,Potency,CP237,inactive
same,Potency,CP256,inactive
same,Potency,CP260,inactive
same,Potency,CP266,inactive
same,Potency,CP305,inactive
same,Potency,CP315,inactive
same,Potency,CP329,inactive
same,Potency,DFO2036,inactive
same,Potency,DIV17,inactive
same,Potency,Dd2,inactive
same,Potency,ECU,inactive
same,Potency,HB3,inactive
same,Potency,P94_40,inactive
same,Potency,PAD,inactive
same,Potency,SC27B,inactive
same,Potency,TAB109,inactive
CC1CCC(C(C)C)C(OC(=O)c2ccccc2O)C1 (configuration not stated),Potency,C2A,inactive
same,Potency,CP191,inactive
same,Potency,CP237,inactive
same,Potency,CP256,inactive
same,Potency,CP260,inactive
same,Potency,CP266,inactive
same,Potency,CP305,inactive
same,Potency,CP315,inactive
same,Potency,CP329,inactive
same,Potency,DFO2036,inactive
same,Potency,DIV17,inactive
same,Potency,Dd2,inactive
same,Potency,ECU,inactive
same,Potency,HB3,inactive
same,Potency,P94_40,inactive
same,Potency,PAD,inactive
same,Potency,SC27B,inactive
same,Potency,TAB109,inactive
